From ChEMBL document CHEMBL1201862, “PubChem BioAssay data set” (2004)
The whole screen tested about 53,000 sequences, of which about 3,200 (6%) were called active. Rule as the data show it: active = GI50 up to about 1.1 µM and inactive = higher. The full list was thinned out, with actives kept by preference. Potency and affinity values are given separately.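 Protocol summary: plate cells (96-well), add compound at 5 concentrations, incubate 48 h, interpolate endpoints linearly. Here, GI50 denotes the concentration required for 50% inhibition of growth.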

system: HCC 2998; experiment: NCI tumour cell line growth inhibition, 48 h

Substance	GI50 [µM]
CISPLATIN, CHEMBL11359	5.4
[Bis(aminomethyl)tetramethylenesilane]dichloropaltinum(II), CHEMBL2146205	25.4
[Bis(aminomethyl)dimethylsilane]tetrachloroplatinum(IV), CHEMBL2146190	6.78
[Bis(aminomethyl)dimethylsilane]dichloroplatinum (II), CHEMBL2146201	10
[Bis(aminomethyl)ethylmethylsilane]tetrachloroplatinum(IV), CHEMBL2146192	2.38
[Bis(aminomethyl)pentamethylenesilane]tetrachloropaltinum(IV), CHEMBL2146204	0.313
[Bis(aminomethyl)tetramethylenesilane]tetrachloropaltinum(IV), CHEMBL2146189	0.682
mu-(1,7-nanodiamine-N,N')bis-(cis-aminedichloroplatimum (II)), CHEMBL2146215	24
[Bis(aminomethyl)pentamethylenesilane]dichloropaltinum(II), CHEMBL2146202	3.52
